“And” between values parts separate entries of the source, which are not always exact repeats. Equal values may be shown once. The source made the active and inactive calls.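 How the source made its calls, unless noted: active means normalized viability below 100% at a tested concentration; inactive means the rest.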 Non-standard residues stand in square brackets, D forms with d. Residues, ends and D or L forms follow the SMILES beside them. pGlu = O=C1CC[C@@H](C(=O)O)N1
Columns and labels:
[1] = Wnt pathway potentiators raising nuclear beta-catenin – imaging, WNT3A-conditioned medium, mouse C2C12, NPC library, primary screen (AID 1117326; in the data active means nuclear beta-catenin stimulation mostly above about 4.2%, no sharp cut-off; inactive means mostly below about 10%); conditions: stronger effect = higher value
[2] = stimulators of insulin release from INS-1E, primary screen, cell-based, 5 mM glucose, NPC library (AID 1117329;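 active means compound raises insulin release from rat beta cells at 5 mM glucose, no numeric limit stated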); conditions: rat INS-1E insulin secretion, at 10 µM, stronger effect = higher value
[3] = growth inhibition of GSK3B-pretreated HCT116 cells – cell-based, CellTiter-Glo, 0.2 to 20 µM (AID 1117336;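 active means compounds lowering colon cancer cell viability after pretreatment blocking the GSK3B kinase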); conditions: HCT116 viability after GSK3B inhibitor, at 20 µM, stronger effect = higher value
[4] = inhibition of endothelial tube formation, primary screen, imaging, VEGF stimulated, CD31 staining, tube area, NPC library (AID 1117340;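 active means compound that reduces growth-factor-driven endothelial tube area in a mixed cell culture, no cutoff stated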); conditions: VEGF-stimulated ADSC/ECFC co-culture, at 10 µM, stronger effect = higher value
[5] = GLP1 release stimulators, primary, NCI-H716, NPC library (AID 1117341;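 active means compound raises GLP1 secretion from the human gut endocrine cells, with no numeric limit stated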); conditions: NCI-H716 cells, at 10 µM, stronger effect = higher value
[6] = HCT116 colon cancer cell growth inhibition, primary screen, CellTiter-Glo luminescence, NPC library (AID 1117342;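 active means compounds that lower survival of HCT116 colon cancer cells in the luminescence readout, no numeric limit stated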); conditions: at 20 µM (top of the series)
[7] = reduced SW480 viability measured with CellTiter-Glo, NPC library, primary (AID 1117343;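 active means compounds that lower viability of the colon cancer cells in the luminescence readout, with no numeric limit stated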); conditions: CellTiter-Glo luminescence; at 20 µM (top of the series)
[8] = NPC library primary testing for decreased DLD-1 cell viability via CellTiter-Glo (AID 1117346;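 active means compounds that lower survival of DLD-1 colon cancer cells in the luminescence readout, no cutoff given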); conditions: DLD-1 viability, CellTiter-Glo luminescence; at 20 µM (top of the series)
[9] = biological target: 6-phosphogluconate dehydrogenase, decarboxylating (Homo sapiens) (UniProt P52209); test: inhibition of human phosphogluconate dehydrogenase – biochemical, recombinant enzyme, NADPH absorbance, primary screen (AID 1159550;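 active means at least 20% inhibition of 6-phosphogluconate dehydrogenase activity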); conditions: recombinant 6PGD, NADPH absorbance 341 nm; at 10 µM; stronger effect = higher value
[10] = modulation of C. elegans fzo-1 (AID 1259413; call rule not given here;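 further: fzo-1 mutant C. elegans worms in liquid wells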); conditions: C. elegans fzo-1 modulator screen, mean read-out; stronger effect = higher value
[11] = EMT-state selective cytotoxicity in co-culture – imaging, PC-3E GFP, TEM4-18 mCherry, primary screen (AID 1345086;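 active means compounds killing one labelled cell type while sparing the other, by normalised counts and ratio limits, not self-fluorescent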;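 on all read-outs here: cells exposed to compound for 72 h before imaging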;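 on red/green cell ratio (normalised): normalised mesenchymal count divided by normalised epithelial count so high means epithelial killing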); conditions: PC-3E GFP / TEM4-18 mCherry co-culture, imaging cell counts, at 1 µM; for red/green cell ratio (normalised): actives lie on both sides, counts scaled to control wells, 1 = unselective
[12] = MELAS cybrid and Rieske KO viability enhancers – cell-based, MELAS cybrids, Rieske KO mouse fibroblasts, CellTiter-Glo, primary screen (AID 1508586;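 active means mean z-score across replicates of 1.96 or higher in either the MELAS or the Rieske mutant cell line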;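 further: z relative to plate mean and SD of compound and empty wells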); conditions: low glucose
[13] = drug combination growth inhibition, ovarian cancer – cell-based, oncology-focused library, rucaparib conditional, profiling panel (AID 1508598); conditions: patient-derived ovarian cancer cells, CellTiter-Glo viability, 144 h, stronger effect = lower value
[14] = biological target: NAD(+) hydrolase SARM1 (Homo sapiens) (UniProt Q6SZW1); test: blocking NAD cleavage by SARM1 SAM-TIR – cell lysate, NAD-Glo luminescence (AID 1508614;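 active means compound whose remaining NAD level is above about 45 nM, limit read from the data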); conditions: SAM-TIR HEK293T lysate NADase, at 1 µM, stronger effect = higher value
[15] = biological target: Mitogen-activated protein kinase 7 (Homo sapiens) (UniProt Q13164); test: Gal4-ERK5 driven luciferase induction – cell-based, HTS, primary screen (AID 1508626;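 active means luciferase signal above three times the same-plate solvent-only control wells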;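 further: luciferase driven by Gal4-ERK5 fusion binding five Gal4 sites before minimal TATA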); conditions: HeLa Gal4-ERK5 transactivation, 18 h, at 5 µM, stronger effect = higher value
[16] = tested on: F380Y; test: BK channel mutant inhibitors and activators – cell-based, U2OS BacMam, thallium flux, beta subunits, selectivity assay, profiling panel (AID 1259406;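 active means thallium flux through the channel raised or lowered by more than 3 SD from vehicle-only wells, actives on both sides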;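 further: initial slope of Thallos dye fluorescence rise after thallium is added; log ratio against the mean of 0.3% DMSO vehicle wells on the same plate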); conditions: U2OS BacMam BK variants, at 30 µM
[17] = tested on: F380Y/beta1; test: as above; conditions: U2OS BacMam BK variants, at 30 µM
[18] = tested on: F380Y/beta2Delta; test: as above; conditions: U2OS BacMam BK variants, at 30 µM
[19] = tested on: F380Y/beta4; test: as above; conditions: U2OS BacMam BK variants, at 30 µM
[20] = measured here: epithelial PC-3E GFP cell survival
[21] = measured here: mesenchymal TEM4-18 mCherry cell survival
[22] = MELAS cybrid survival, CellTiter-Glo 48 h, stronger effect = higher value
[23] = Rieske KO mouse fibroblast survival, CellTiter-Glo 72 h

Chain of 6-phosphogluconate dehydrogenase, decarboxylating (Homo sapiens) (P52209 whole entry, looked up): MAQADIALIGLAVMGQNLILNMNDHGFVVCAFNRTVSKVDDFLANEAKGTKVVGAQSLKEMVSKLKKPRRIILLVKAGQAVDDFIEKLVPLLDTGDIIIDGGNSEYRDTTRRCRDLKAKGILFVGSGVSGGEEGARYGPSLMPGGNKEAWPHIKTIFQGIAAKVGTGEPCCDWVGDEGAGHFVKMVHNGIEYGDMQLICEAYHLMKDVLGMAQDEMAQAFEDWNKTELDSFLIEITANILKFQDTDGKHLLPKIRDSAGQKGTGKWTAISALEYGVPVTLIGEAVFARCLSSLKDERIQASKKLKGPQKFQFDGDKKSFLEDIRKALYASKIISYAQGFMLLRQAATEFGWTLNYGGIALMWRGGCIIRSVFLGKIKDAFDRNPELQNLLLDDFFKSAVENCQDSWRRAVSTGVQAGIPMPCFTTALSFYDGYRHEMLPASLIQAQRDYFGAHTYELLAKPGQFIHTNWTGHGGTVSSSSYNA
Chain of NAD(+) hydrolase SARM1 (Homo sapiens) (Q6SZW1 whole entry, looked up, the tested form may be a part): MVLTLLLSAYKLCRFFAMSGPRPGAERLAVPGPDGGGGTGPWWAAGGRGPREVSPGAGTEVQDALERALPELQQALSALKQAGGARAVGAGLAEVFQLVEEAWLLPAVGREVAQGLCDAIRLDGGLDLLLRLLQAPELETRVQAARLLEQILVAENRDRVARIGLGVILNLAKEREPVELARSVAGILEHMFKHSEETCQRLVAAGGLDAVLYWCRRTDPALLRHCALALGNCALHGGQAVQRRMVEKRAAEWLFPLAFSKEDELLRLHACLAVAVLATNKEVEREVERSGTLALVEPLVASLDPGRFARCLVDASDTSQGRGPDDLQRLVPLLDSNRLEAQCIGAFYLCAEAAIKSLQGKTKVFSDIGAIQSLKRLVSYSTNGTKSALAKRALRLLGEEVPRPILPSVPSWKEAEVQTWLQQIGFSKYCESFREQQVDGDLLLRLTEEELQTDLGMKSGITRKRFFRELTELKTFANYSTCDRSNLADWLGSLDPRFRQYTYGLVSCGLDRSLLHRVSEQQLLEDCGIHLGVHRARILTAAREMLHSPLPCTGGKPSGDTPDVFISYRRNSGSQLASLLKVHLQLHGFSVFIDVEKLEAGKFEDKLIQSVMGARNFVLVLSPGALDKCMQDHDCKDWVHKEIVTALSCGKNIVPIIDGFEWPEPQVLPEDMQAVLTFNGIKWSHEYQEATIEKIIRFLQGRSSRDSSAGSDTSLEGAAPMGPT
Chain of Mitogen-activated protein kinase 7 (Homo sapiens) (Q13164 whole entry, looked up, the tested form may be a part): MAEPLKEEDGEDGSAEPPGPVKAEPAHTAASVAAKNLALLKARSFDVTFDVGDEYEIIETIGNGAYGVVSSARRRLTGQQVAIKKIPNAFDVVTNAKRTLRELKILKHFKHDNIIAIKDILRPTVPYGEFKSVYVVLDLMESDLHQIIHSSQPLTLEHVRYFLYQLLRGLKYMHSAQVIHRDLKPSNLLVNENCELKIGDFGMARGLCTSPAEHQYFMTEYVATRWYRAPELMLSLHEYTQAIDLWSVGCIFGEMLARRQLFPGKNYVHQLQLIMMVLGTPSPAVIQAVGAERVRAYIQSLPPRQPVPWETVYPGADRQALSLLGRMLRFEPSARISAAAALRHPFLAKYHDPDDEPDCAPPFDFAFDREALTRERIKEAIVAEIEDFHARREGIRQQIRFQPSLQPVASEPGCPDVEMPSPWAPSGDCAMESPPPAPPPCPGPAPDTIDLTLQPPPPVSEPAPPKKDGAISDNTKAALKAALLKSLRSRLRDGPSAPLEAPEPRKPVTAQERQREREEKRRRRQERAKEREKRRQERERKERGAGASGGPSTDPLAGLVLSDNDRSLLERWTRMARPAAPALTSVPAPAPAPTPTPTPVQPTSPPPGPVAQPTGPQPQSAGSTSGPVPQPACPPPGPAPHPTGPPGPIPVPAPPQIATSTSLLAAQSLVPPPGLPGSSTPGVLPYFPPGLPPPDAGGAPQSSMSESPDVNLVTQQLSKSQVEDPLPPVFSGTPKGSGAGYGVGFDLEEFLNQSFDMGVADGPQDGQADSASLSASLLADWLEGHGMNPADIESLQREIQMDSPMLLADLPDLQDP

O=C1CCC(N2C(=O)c3ccccc3C2=O)C(=O)N1 (stereo not given)
-0.261 and 0.0412 and -1.15: z-score [12, 23]
active: viability decrease (inhibition) [8] 53.7% | viability ([13]; at 0.000305 µM, OCI-C5x cells, without rucaparib) 95% | viability ([13]; at 0.000305 µM, OCI-P5x cells, with rucaparib 20 µM, 100% = cells with rucaparib alone) 99.4% | viability ([13]; at 0.00488 µM, OCI-C5x cells, without rucaparib) 99.5%
2.1%: nuclear beta-catenin stimulation ([1]; stimulation, at 2 µM)
1.23: normalised cell number [11, 20]
inactive: nuclear beta-catenin stimulation ([1]; at 10 µM) 2.4% | insulin secretion stimulation [2] 0.6% | viability decrease [3] -12.6% | tube area decrease [4] 5.6% | GLP1 secretion stimulation [5] -3.8% | inhibition of viability [6] 6.9% | viability decrease (inhibition) [7] 11.1% | inhibition [9] -1.45% | mean signal [10] 238 | red/green cell ratio (normalised) [11] 1.17 | z-score [12, 22] -0.413 and 0.577 and -0.221 | viability ([13]; at 0.000305 µM, OCI-C5x cells, with rucaparib 10 µM, 100% = cells with rucaparib alone) 117% | viability ([13]; at 0.000305 µM, OCI-P5x cells, without rucaparib) 103% | viability ([13]; at 0.00122 µM, OCI-C5x cells, with rucaparib 10 µM, 100% = cells with rucaparib alone) 108% | viability ([13]; at 0.00122 µM, OCI-C5x cells, without rucaparib) 102% | viability ([13]; at 0.00122 µM, OCI-P5x cells, with rucaparib 20 µM, 100% = cells with rucaparib alone) 100% | viability ([13]; at 0.00122 µM, OCI-P5x cells, without rucaparib) 109% | viability ([13]; at 0.00488 µM, OCI-C5x cells, with rucaparib 10 µM, 100% = cells with rucaparib alone) 110% | viability ([13]; at 0.00488 µM, OCI-P5x cells, with rucaparib 20 µM, 100% = cells with rucaparib alone) 112% | viability ([13]; at 0.00488 µM, OCI-P5x cells, without rucaparib) 106% | viability ([13]; at 0.0195 µM, OCI-C5x cells, with rucaparib 10 µM, 100% = cells with rucaparib alone) 111% | viability ([13]; at 0.0195 µM, OCI-C5x cells, without rucaparib) 109% | viability ([13]; at 0.0195 µM, OCI-P5x cells, with rucaparib 20 µM, 100% = cells with rucaparib alone) 112% | viability ([13]; at 0.0195 µM, OCI-P5x cells, without rucaparib) 111% | viability ([13]; at 0.0781 µM, OCI-C5x cells, with rucaparib 10 µM, 100% = cells with rucaparib alone) 113% | viability ([13]; at 0.0781 µM, OCI-C5x cells, without rucaparib) 104% | viability ([13]; at 0.0781 µM, OCI-P5x cells, with rucaparib 20 µM, 100% = cells with rucaparib alone) 107% | viability ([13]; at 0.0781 µM, OCI-P5x cells, without rucaparib) 115% | viability ([13]; at 0.313 µM, OCI-C5x cells, with rucaparib 10 µM, 100% = cells with rucaparib alone) 114% | viability ([13]; at 0.313 µM, OCI-C5x cells, without rucaparib) 109% | viability ([13]; at 0.313 µM, OCI-P5x cells, with rucaparib 20 µM, 100% = cells with rucaparib alone) 112% | viability ([13]; at 0.313 µM, OCI-P5x cells, without rucaparib) 119% | viability ([13]; at 1.25 µM, OCI-C5x cells, with rucaparib 10 µM, 100% = cells with rucaparib alone) 114% | viability ([13]; at 1.25 µM, OCI-C5x cells, without rucaparib) 103% | viability ([13]; at 1.25 µM, OCI-P5x cells, with rucaparib 20 µM, 100% = cells with rucaparib alone) 116% | viability ([13]; at 1.25 µM, OCI-P5x cells, without rucaparib) 117% | viability ([13]; at 5 µM, OCI-C5x cells, with rucaparib 10 µM, 100% = cells with rucaparib alone) 116% | viability ([13]; at 5 µM, OCI-C5x cells, without rucaparib) 108% | viability ([13]; at 5 µM, OCI-P5x cells, with rucaparib 20 µM, 100% = cells with rucaparib alone) 114% | viability ([13]; at 5 µM, OCI-P5x cells, without rucaparib) 115% | remaining NAD [14] 10 nM | luciferase signal [15] 36 AU | log fold change Tl+ flux [16] -0.00432 | log fold change Tl+ flux [17] -0.0788 | log fold change Tl+ flux [18] -0.0091 | log fold change Tl+ flux [19] 0.0329
1.44: normalised cell number [11, 21]

c1ccc(CC2=NCCN2)cc1
inactive: nuclear beta-catenin stimulation ([1]; at 10 µM) 0.4% | insulin secretion stimulation [2] -1% | viability decrease [3] -3.85% | tube area decrease [4] -0.5% | GLP1 secretion stimulation [5] 1.9% | inhibition of viability [6] -10.6% | viability decrease (inhibition) [7] 15.1% | viability decrease (inhibition) [8] 5.35% | inhibition [9] -8.93% | mean signal [10] 271 | red/green cell ratio (normalised) [11] 1.19 | z-score [12, 22] -0.147 and 0.373 | remaining NAD [14] 10 nM | luciferase signal [15] 44 AU | log fold change Tl+ flux [16] 0.00977 | log fold change Tl+ flux [17] 0.0105 | log fold change Tl+ flux [18] -0.0174 | log fold change Tl+ flux [19] -0.03
0.88: normalised cell number [11, 20]
-0.183 and 0.131: z-score [12, 23]
1.04: normalised cell number [11, 21]
1%: nuclear beta-catenin stimulation ([1]; stimulation, at 2 µM)

CCNC(=O)[C@@H]1CCCN1C(=O)[C@H](CCCN=C(N)N)NC(=O)[C@H](CC(C)C)NC(=O)CNC(=O)[C@H](Cc1ccc(O)cc1)NC(=O)[C@H](CO)NC(=O)[C@H](Cc1c[nH]c2ccccc12)NC(=O)[C@H](Cc1cnc[nH]1)NC(=O)[C@@H]1CCC(=O)N1 ([pGlu]HWSYGLRP-NHEt)
inactive: nuclear beta-catenin stimulation ([1]; at 10 µM) 0.5% | insulin secretion stimulation [2] -0.8% | viability decrease [3] 32.1% | tube area decrease [4] -2.8% | GLP1 secretion stimulation [5] -2.8% | inhibition of viability [6] 33% | viability decrease (inhibition) [7] 25.1% | viability decrease (inhibition) [8] 29.7%
-0.6%: nuclear beta-catenin stimulation ([1]; stimulation, at 2 µM)

Reference: PubChem BioAssay
